The source made the active and inactive calls. The rule behind the calls is not given here.
Test: inhibition of PAO1 biofilm formation – strain PAO1, LB-PBS medium, absorbance 600 nm, primary screen (AID 1176); note: test concentration not given here
Conditions: P. aeruginosa PAO1 growth/biofilm, A600, 12 h; higher = more signal

Row | SMILES | z-score
1 | COc1cc2c(cc1OC)CN(C(=O)[C@H]1[C@@H]3C(=O)O[C@@H](c4ccccc4)[C@@H](c4ccccc4)N3[C@@H](c3ccc(O)cc3)[C@]13C(=O)Nc1ccccc13)CC2 | 1.67 (inactive)
2 | C=CCNC(=O)[C@@H]1[C@H]2C(=O)O[C@H](c3ccccc3)[C@H](c3ccccc3)N2[C@H](c2ccc(OCCO)cc2)[C@@]12C(=O)Nc1ccc(C#CCC(C(=O)OC)C(=O)OC)cc12 | 1.89 (inactive)
3 | COCCOC(=O)N1C(=O)[C@@]2(c3cc(C#CC4(O)CCCCCC4)ccc31)[C@H](c1ccc(OCCO)cc1)N1[C@H](c3ccccc3)[C@H](c3ccccc3)OC(=O)[C@H]1[C@@H]2C(=O)N1CCN(c2ncccn2)CC1 | 2.57 (inactive)
4 | CC1(C)[C@@H]2CC(C(O)C3C=CC4C(=O)N(c5ccccc5)C(=O)C4N3Nc3ccc([N+](=O)[O-])cc3)=C[C@H]1C2 (stereo partly specified) | 1.07 (inactive)
5 | NC(=O)NCC#Cc1ccc2c(c1)[C@]1(C(=O)N2)[C@H](C(N)=O)[C@H]2C(=O)O[C@H](c3ccccc3)[C@H](c3ccccc3)N2[C@@H]1c1ccc(O)cc1 | -0.212 (inactive)
6 | O=C(c1ccccc1)N1Cc2ccccc2C[C@@]2(COC(c3ccc(OCCCO)cc3)=N2)C1=O | 0.248 (inactive)
7 | C=CC[C@]1(C(=O)NCc2ccccc2)N=C(c2ccc(OCCCO)cc2)O[C@H]1c1ccccc1N=[N+]=[N-] | 1.39 (inactive)
8 | CC1CC/C=C\[C@H]2OC34C=CCN(C(C)(C)C)C(=O)[C@H]3N(C(C)CO)C(=O)[C@@H]4C2C(=O)O1 (stereo partly specified) | -0.525 (inactive)
9 | CCOC(=O)C[C@H]1[C@H](OC(=O)c2ccc(C(=O)c3ccccc3)cc2)[C@@H](NC(=O)c2ccccc2)c2cc(OCCCO)ccc2N1C(=O)Cc1ccc(OC)cc1 | 0.62 (inactive)
10 | COCCOC(=O)N1C(=O)[C@@]2(c3cc(C#CCNC(N)=O)ccc31)[C@H](C(=O)Nc1nc3ccccc3s1)[C@H]1C(=O)O[C@H](c3ccccc3)[C@H](c3ccccc3)N1[C@@H]2c1ccc(OCCO)cc1 | 2.41 (inactive)
11 | CC(C)OC(=O)C=C1C[C@@H](c2ccccn2)O[C@@H](c2ccccn2)O1 | 0.0362 (inactive)
12 | COC(=O)C(CC#Cc1ccc2c(c1)[C@]1(C(=O)N2)[C@H](c2ccc(OCCO)cc2)N2[C@H](c3ccccc3)[C@H](c3ccccc3)OC(=O)[C@H]2[C@@H]1C(=O)N1CCc2cc(OC)c(OC)cc2C1)C(=O)OC | 3.7 (inactive)
13 | COc1ccc([Si](C)(C)[C@H]2[C@H](CC(=O)N3Cc4ccccc4C[C@H]3CO)O[C@@]3(C(=O)N(Cc4cccc(N5CCC5=O)c4)c4ccccc43)[C@@H]2C)cc1 | 0.389 (inactive)
14 | COCCCNC(=O)[C@]1(CCC(=O)OC(C)(C)C)N=C(c2ccc(OCCCO)cc2)O[C@@H]1c1ccccc1CN=[N+]=[N-] | 1.56 (inactive)
15 | COCCOC(=O)N1C(=O)[C@@]2(c3cc(C#CCC(C(=O)OC)C(=O)OC)ccc31)[C@H](c1ccccc1OCCO)N1[C@H](c3ccccc3)[C@H](c3ccccc3)OC(=O)[C@H]1[C@@H]2C(=O)NC[C@H](O)c1ccccc1 | 2.23 (inactive)
16 | O=C1c2ccccc2[C@](Cc2ccccc2I)(C(=O)NCC(F)(F)F)[C@H](c2ccc(CO)cc2)N1Cc1ccccc1Cl | 0.723 (inactive)
17 | COc1cc2c(cc1O)C(c1cccs1)N(C)CC2 (stereo unspecified) | 0.282 (inactive)
18 | C=C[C@@H](COC(=O)OC(C)(C)C)N(Cc1ccc(OC)cc1)S(=O)(=O)c1ccc(Br)cc1 | -0.177 (inactive)

Row | SMILES | z-score
19 | CCS[C@H]1[C@@H](C(=O)O)[C@H](c2ccc(C)cc2)N(S(=O)(=O)c2ccc(C)cc2)[C@@H]1CC | 0.257 (inactive)
20 | CN1C(=O)C2C=CC(C(O)C#Cc3ccccc3)N(N3CCCCC3)C2C1=O (stereo unspecified) | 0.614 (inactive)
21 | O=C1O[C@H](c2ccccc2)[C@H](c2ccccc2)N2[C@H]1[C@@H](C(=O)N1CCCCCCC1)[C@]1(C(=O)Nc3ccc(C#CCCO)cc31)[C@H]2c1ccccc1OCCO | 1.15 (inactive)
22 | CC(C)C(=C=CC[C@@H](O)c1ccc(OCCO)cc1)C[C@@H](O)COCc1ccccc1 | 0.919 (inactive)
23 | CCCC[C@H]1OB(O)C[C@H]2C1=C(COC)Cn1c(=O)n(-c3ccccc3)c(=O)n12 | 0.0937 (inactive)
24 | CCC[C@@H]1C[C@@]1(CCC)[C@@H](NS(=O)(=O)c1cccc2cccnc12)c1ccc(Cl)cc1 | 0.908 (inactive)
25 | [N-]=[N+]=Nc1ccccc1[C@@H]1OC(c2ccc(OCCCO)cc2)=N[C@]1(CCS(=O)(=O)c1ccccc1)C(N)=O | -0.291 (inactive)
26 | COC(=O)[C@@]1(Cc2ccc(F)cc2)[C@H]2c3cc(C(=O)N(C)C)n(Cc4ccc(Cl)c(C(F)(F)F)c4)c3C[C@H]2CN1C(=O)c1ccccc1 | 1.09 (inactive)
27 | CO[C@H]1O[C@H](CO)[C@@H](OC(=O)Nc2ccc(Oc3ccccc3)cc2)[C@H](OC(=O)Nc2ccc3c(c2)OCO3)[C@H]1OC(=O)Nc1ccc2c(c1)OCO2 | 2.07 (inactive)
28 | CC(C)=CCCC(C)=CC(O)C1C=CC2C(=O)N(C)C(=O)C2N1Nc1ccccc1 (stereo unspecified) | 1.51 (inactive)
29 | CCOC(=O)C[C@H]1[C@H](OC(=O)c2ccc(-c3ccccc3)cc2)[C@@H](NC(=O)Cc2ccc(OC)cc2)c2cc(OCCCO)ccc2N1C(=O)c1ccccc1 | -0.252 (inactive)
30 | CC(C)C[C@@H]1NC(=O)[C@@H]2C[C@H](C(=O)NCc3ccc(F)cc3)[C@H](c3cccc(OCCO)c3)N2C1=O | 0.475 (inactive)
31 | NC(=O)NCC#Cc1ccc2c(c1)[C@]1(C(=O)N2)[C@H](c2ccccc2OCCO)N2[C@H](c3ccccc3)[C@H](c3ccccc3)OC(=O)[C@H]2[C@@H]1C(=O)Nc1nc2ccccc2s1 | 2.29 (inactive)
32 | C=C(CCCC)/C(=C/C[C@@H](OC(=O)c1ccncc1)c1ccc(OCCO)cc1)c1cc(C(=O)OC)ccc1OC | -0.39 (inactive)
33 | C=C(C)[C@@H]1CC=C(C(O)C2C=CC3C(=O)N(C)C(=O)C3N2Nc2ccccc2)CC1 (stereo partly specified) | 0.751 (inactive)
34 | O=C1N[C@@H](Cc2ccccc2)C(=O)N2[C@@H]1C[C@@H](C(=O)O)[C@H]2c1cccc(OCCO)c1 | 0.0499 (inactive)
35 | COC(=O)C(CC#Cc1ccc2c(c1)[C@]1(C(=O)N2)[C@H](c2ccc(OCCO)cc2)N2[C@H](c3ccccc3)[C@H](c3ccccc3)OC(=O)[C@H]2[C@@H]1C(=O)Nc1nc2ccccc2s1)C(=O)OC | 2.98 (inactive)
36 | C=CCN1C(=O)[C@@]2(Cc3ccccc31)N=C(c1ccc(OCCCO)cc1)O[C@H]2c1ccccc1 | 0.122 (inactive)

— PubChem BioAssay
